Reference: PubChem BioAssay (NCATS)
Results filed as inconclusive are left out. Activity calls are given as the source filed them. Calls come from the whole dose curve; as a rule, active = well fitted inhibition curve with a large enough effect; inconclusive = small, poorly fitted or top-dose-only effect; inactive = no such curve, though single readings can be large or run the other way.
Potency is the fitted concentration of half-maximal effect.

Test: BET inhibitor-based combinations targeting novel dependencies in MECOM-rearranged (r) AML: MV-4-11 cell line (AID 2202233); note: nearly all actives have a fitted effect of over 45% in size;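 for viability, % of control: plate controls were DMSO for no effect and blank wells for full effect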
Conditions: MV-4-11 AML viability, CellTiter-Glo luminescence, 48 h; series mostly up to 46 µM
Summary of the method: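 Cells at 500/well were exposed for 48 hr to MIPE v5.0 drugs as 11-point dose curves. Viability was read by CellTiter-Glo luminescence and normalized to DMSO and empty-well controls. Activity was expressed as AUC and per-cell-line Z-AUC.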
With O=C(O)/C=C/c1ccc(Cn2ccnc2)cc1 the Potency was “inactive”. With C[C@]12CCC3=C4CCC(=O)C=C4CC[C@H]3[C@@H]1CC[C@@]2(O)CC#N the Potency was “inactive”. For CC(C)(C(=O)NCC(F)(F)C(F)(F)F)C(=O)N[C@@H]1C(=O)Nc2ccccc2-c2ccccc21, the Potency was “inactive”. With CCO[C@@H]1OC(=O)C[C@@H]1NC(=O)[C@@H]1CCCN2C(=O)CC[C@H](NC(=O)c3nccc4ccccc34)C(=O)N12 the Potency was “inactive”. For CC(=O)NCC(=O)N1[C@@H]2CC[C@H]1c1ccc(Nc3ncc(C(F)(F)F)c(NC4CCC4)n3)cc12, the Potency was 0.0417 µM (active). In the case of N#C/C(=C1/Nc2ccccc2S1)c1ccnc(OCc2ccc(CN3CCOCC3)cc2)n1, the Potency is reported as 16.6 µM (active). In the case of COc1ccc(/C=C\c2cc(OC)c(OC)c(OC)c2)cc1O, the Potency is reported as 0.0132 µM (active). For CN(C)C/C=C/C(=O)Nc1cc2c(Nc3ccc(F)c(Cl)c3)ncnc2cc1O[C@H]1CCOC1, the Potency was 1.18 µM (active). In the case of CC[C@H](CO)Nc1nc(NCc2ccccc2)c2ncn(C(C)C)c2n1, the Potency is reported as 20.9 µM (active). In the case of COc1ccc(C(=O)N2CCN(C(=O)/C=C/c3ccc(Br)cc3)CC2)cc1, the Potency is reported as 11.8 µM (active). For C[C@@H]1C(=O)OC2[C@H](O)[C@]34[C@H]5C[C@@H](C(C)(C)C)[C@]36[C@@H](OC(=O)[C@@H]6O)O[C@@]4(C(=O)O5)[C@]21O (stereo partly specified), the Potency was “inactive”. In the case of Cc1ccc(-c2ncn(-c3ccc(Nc4nccc(-c5cccc(N6CCOCC6)c5)n4)cc3)n2)cn1, the Potency is reported as 2.35 µM (active). For O=c1sn(-c2cccc3ccccc23)c(=O)n1Cc1ccccc1, the Potency was 11.8 µM (active). For Cc1ccc2cc(-c3c(C)ccc(C(=O)c4c(-c5ccccc5)n(C)n(-c5ccccc5)c4=O)c3N)ccc2n1, the Potency was “inactive”. For Cc1cc(O)cc2c1[C@]1(C)CC[C@H]3C(C)(C)CCC[C@]3(C)[C@H]1C2, the viability, % of control was 0.199% [at 5.12 µM] (inactive). With Cc1nc2ccc(CN(C)c3ccc(C(=O)N[C@@H](CCC(=O)O)C(=O)O)s3)cc2c(=O)[nH]1 the Potency was 0.0468 µM (active). In the case of O=C(c1ccc(Nc2nc(C3CC3)cn3c(-c4cn[nH]c4)cnc23)c(F)c1)N1CCOCC1, the Potency is reported as 1.18 µM (active). For O=C(O)CCC=CCC[C@@H]1[C@H](N2CCCCC2)[C@@H](O)C[C@@H]1OCc1ccc(-c2ccccc2)cc1, the Potency was “inactive”. For CN(C)CC[C@H](CSc1ccccc1)Nc1ccc(S(=O)(=O)NC(=O)c2ccc(N3CCN(Cc4ccccc4-c4ccc(Cl)cc4)CC3)cc2)cc1[N+](=O)[O-], the Potency was 0.263 µM (active). With CC(C)(C)c1nc2c3cc[nH]c(=O)c3c3cc(F)ccc3c2[nH]1 the Potency was 1.18 µM (active). In the case of Cn1c(-c2ccccc2C(F)(F)F)nnc1C12CCC(c3noc(C4CC(F)(F)C4)n3)(CC1)CC2, the Potency is reported as 16.6 µM (active). With COCCNc1cc(NC(=O)N2CCCc3cc(CN4CCN(C)CC4=O)c(C=O)nc32)ncc1C#N the viability, % of control was 97.1% [at 8.46 µM] (inactive). With CC(C)c1ccc(Cn2ccc3c4c(N)nc(NC5CC5)nc4ccc32)cc1 the Potency was 2.09 µM (active). With CO[C@H]1/C=C/O[C@@]2(C)Oc3c(C)c(O)c4c(O)c(c5c(nc6cc(C)ccn65)c4c3C2=O)NC(=O)/C(C)=C\C=C\[C@H](C)[C@H](O)[C@@H](C)[C@@H](O)[C@@H](C)[C@H](OC(C)=O)[C@@H]1C the Potency was “inactive”. In the case of COC(=O)[C@H](CCCN=C(N)N)NS(=O)(=O)c1ccc(C)cc1, the Potency is reported as “inactive”. In the case of CC#Cc1cncc(-c2ccc3c(c2)[C@@]2(N=C(C)C(N)=N2)C2(CCC(OC)CC2)C3)c1 (stereo partly specified), the Potency is reported as 18.6 µM (active).
